PubChem BioAssay AID662 (National Center for Advancing Translational Sciences (NCATS), 2007)
The whole screen tested about 71,000 compounds, of which about 1,800 (2.5%) were called active. Another 26% or so got no clear call; they are omitted. This is one part of a sample in which actives are shown more often than they occur. Unmarked numbers belong to inactive results. Calls come from the whole dose curve; as a rule, active = well fitted activation curve with a large enough effect in the signal ratio, with a control signal flat (not every such curve was filed as active); inconclusive = small, poorly fitted or top-dose-only effect, or effect the other way, or a change in a side signal; inactive = flat fitted curve, though single readings scatter; the % refers to the signal ratio.

Assay: Cell signaling CRE-BLA (Fsk stim); for activity change, negative = inhibition: % of control where 0% means no effect
Settings: CHO CRE-bla reporter (cAMP response element driving beta-lactamase), forskolin EC10, beta-lactamase ratio; series mostly up to 38.2 µM; activity change, negative = inhibition: at the top concentration
Outline: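 CRE-bla CHO reporter cells treated with compound titration plus EC10 NKH 477 (water-soluble forskolin), incubated 3 h at 37 °C; CCF4 loading 2 h at room temperature, 460/530 nm emission ratio read, AC50 values derived for positive or negative modulators.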
Potency is the fitted concentration of half-maximal effect.

| Compound | activity change, negative = inhibition | Potency |
| --- | --- | --- |
| CC1OC2C(OC1C)N(S(C)(=O)=O)CCN2S(C)(=O)=O (centres undefined) | -1.57% |  |
| Cc1nc(SCC(=O)Nc2cc(C)on2)c2c(C)c(C)sc2n1 |  | 0.316 µM (active) |
| COc1ccc(-c2nc3cnc(Oc4ccccc4)nc3n(Cc3cccs3)c2=O)cc1 |  | 3.98 µM (active) |
| COCCOC(=O)C1=C(C)NC(=O)CC1c1cc2c(cc1Br)OCO2 (centres undefined) | 4.43% |  |
| CC(C)CCNc1nc(N2CCCC2)c2c(c1C#N)CCN(C)C2 | -7.41% |  |
| CCOC(=O)c1oc2ccccc2c1NC(=O)c1cccs1 |  | 3.98 µM (active) |
| CC(=O)c1ccc(Oc2cc(C)nc(-n3nc(C)cc3C)n2)cc1 |  | 7.94 µM (active) |
| C=CCNC(=O)C1CC=CCC1C(=O)O (centres undefined) | 2.51% |  |
| COc1cccc(C(=O)Nc2c3c(nn2-c2cccc(C)c2C)CS(=O)(=O)C3)c1OC |  | 7.94 µM (active) |
| COc1ccc(Oc2ncc3nc(-c4ccc(F)cc4)c(=O)n(C)c3n2)cc1 | -0.0632% |  |
| COCC(C)n1c(SCc2ccc(C(=O)OC)o2)nc2ccccc2c1=O (centres undefined) |  | 10 µM (active) |
| CCn1c(COc2ccc(OC)cc2)nnc1SCC(=O)Nc1cc(OC)ccc1OC | -2.91% |  |
| O=c1c2[nH]c3ccc(Cl)cc3c2ncn1Cc1ccccn1 |  | 3.98 µM (active) |
| c1cncc(CNc2ccnc(-c3ccc4c(c3)OCO4)n2)c1 | -27% |  |
| O=C(Nc1cccnc1)c1ccc2c(c1)OCO2 | 1.51% |  |
| O=C(CN1C(=O)C2C3C=CC(C3)C2C1=O)NCC1COc2ccccc2O1 (centres undefined) | -0.372% |  |
| Cc1cnc(CNc2nc(-c3cccnc3)nc3ccccc23)cn1 |  | 12.6 µM (active) |
| CC(C)(C)[Si](OCC[C@@H]1C[C@@]1(C)[C@@H](NP(=O)(c1ccccc1)c1ccccc1)c1ccccc1)(c1ccccc1)c1ccccc1 | 19% |  |
| COCCn1c(=O)c(CCc2ccccc2)nc2cncnc21 | 5.96% |  |
| N[C@@H](C(=O)O)c1ccc(P(=O)(O)O)cc1 | 3.09% |  |
| CCn1cc(C(=O)N2CCN(C3CCCCC3)CC2)c2cc(OC)c(OC)cc2c1=O |  | 10 µM (active) |
| Cn1c(=O)n(C)c2cc(CNc3ccc(N4CCOCC4)c(C(=O)O)c3)ccc21 | -4.36% |  |

| Compound | activity change, negative = inhibition | Potency |
| --- | --- | --- |
| CCC[C@@H]1C[C@@]1(CCC)C(NC(=O)c1ccc(-c2ccccc2)cc1)c1cccc(Cl)c1 (some centres undefined) | 15.6% |  |
| COc1ccccc1N1CCN(C(=O)c2cn(-c3ccccc3)nc2-c2cccnc2)CC1 | -9.11% |  |
| Cn1c(NC(=O)c2ccc3c(c2)OCO3)cc(=O)n(C)c1=O | -10.7% |  |
| c1ccc2c(Nc3ccncc3)nc(-c3ccc4c(c3)OCO4)nc2c1 |  | 12.6 µM (active) |
| O=C(NC1CCN(Cc2ccccc2)CC1)c1ccccc1F | -2.83% |  |
| O=C(CCC(=O)OCC(F)(F)C(F)F)NCc1ccccc1 | -0.132% |  |
| COc1ccc(N)c(OC)c1 | 8.82% |  |
| Cc1ccc2nc(-c3ccccc3)cc(C(=O)O)c2c1 | -5.73% |  |
| CCNc1ncc2ncc(=O)n(CCc3ccccc3)c2n1 | -12.5% |  |
| Cc1cnc(CNc2ncncc2-c2ccccc2Cl)cn1 | 6.66% |  |
| COc1c(C)cccc1C(=O)Nc1cc(Cl)ccc1N1CCOCC1 | 8.77% |  |
| COc1ccc(-n2c(SC)nc(O)cc2=O)cc1 | -26.5% [at 7.6 µM] |  |
| Cc1cc(C)cc(N)c1 | -7.14% |  |
| C=CCn1c(C(C)NC(=O)CC)nc2ccccc21 (centres undefined) | -0.176% |  |
| CS(=O)(=O)N1CCN(C(=O)Cc2ccccc2)CC1 | 2.13% |  |
| COC(=O)Cn1cc(C(=O)c2cccs2)c2ccccc21 | -1.19% |  |
| CCOC(=O)NC(C(F)(F)F)(C(F)(F)F)P(=O)(c1ccccc1)c1ccccc1 | -3.9% |  |
| O=C(Nc1ccccc1N1CCN(C(=O)c2ccccc2)CC1)c1ccc2c(c1)OCO2 | -2.12% |  |
| CCN(CC)S(=O)(=O)N1CCC(C(=O)NC(C)CCc2ccccc2)CC1 (centres undefined) | -6.97% |  |
| COc1cc(-c2nn3c(-c4cccc(C)c4)nnc3s2)cc(OC)c1OC |  | 1.58 µM (active) |
| COc1ccccc1NC(=O)CSc1nnc(-c2ccoc2C)n1CCc1ccccc1 | -0.23% |  |
| CCc1ccc(N(CC)c2ncnc3nc[nH]c23)cc1 | -5.12% |  |

| Compound | activity change, negative = inhibition | Potency |
| --- | --- | --- |
| Cn1c(CNC(=O)C(C)(C)C)nc2ccccc21 | 4.87% |  |
| Cc1cc(/C=N/n2cnnc2)c(C)n1-c1ccc2ncccc2c1 |  | 0.0631 µM (active) |
| COc1cccc(-c2nn(C)c3sc(C(=O)N4CCN(c5ccccc5)CC4)cc23)c1 |  | 2.51 µM (active) |
| COCc1cc(C)nc(Nc2cc(C)ccc2C)c1C#N | 12.3% |  |
| O=C(O)CCSc1nnc(-c2ccccc2)n1-c1ccccc1 | 13.7% [at 7.6 µM] |  |
| CC(C)OC(=O)CN1C(=O)c2ccccc2C1=O | -2.74% |  |
| CC/C=C/C/C=C/C/C=C/CCCCCCCC(=O)OCC | 7.6% |  |
| CC(=O)Oc1cccc(N2C(=O)C3CC=C(Cl)CC3C2=O)c1 (centres undefined) | 10.5% |  |
| O=C(NCc1ccco1)c1nc(-c2ccccc2)n(-c2ccccc2)n1 | -3.72% |  |
| Fc1ccc(-c2ccc(-c3nn4c(-c5ccco5)nnc4s3)o2)cc1 | 27.6% |  |
| CCOc1cccc(=O)c2c(C)n(CC3CCCO3)c(C)c12 (centres undefined) | 0.152% |  |
| Cc1nc2nc(SCC(=O)NCc3ccco3)nn2c(C)c1Cc1ccccc1 | -8.05% |  |
| COc1cc(Cl)c(C)cc1NC(=O)CSc1nnc(-c2cccnc2)n1Cc1ccco1 | -6.01% |  |
| CC(=O)NC(C)(C)C1CC=C(C)/C(=N\O)C1 (centres undefined) | -6.01% |  |
| Cc1ccc(NC(=O)CSc2nnc(-c3cnccn3)n2Cc2ccco2)cc1C | 12.3% |  |
| O=C(O)CCC(=O)NCc1ccc2[nH]c3c(c2c1)CCCC3 | -4.41% |  |
| COc1ccc(N)c(C)c1 | -2.22% |  |
| CC1COC2C(O1)N(S(C)(=O)=O)CCN2S(C)(=O)=O (centres undefined) | -1.89% |  |
| Cc1cc(C)c2c(n1)nn1c(-n3ccnc3)cc(C)nc21 |  | 6.31 µM (active) |
| CC1=NC2(CCCc3c2no[n+]3[O-])N(O)C1(C)C (centres undefined) | 8.65% [at 7.6 µM] |  |
| COc1ccc(C(=O)NCc2cn3ccccc3n2)cc1 | -8.76% |  |
| COC(=O)c1ccc(CSc2nc3ccccc3c(=O)n2-c2cccc(OC)c2)o1 |  | 5.01 µM (active) |

| Compound | activity change, negative = inhibition | Potency |
| --- | --- | --- |
| c1csc(-c2cn3c(n2)SCC3)c1 | -0.942% |  |
| CCOc1cccc(-c2nnc3sc(COc4ccc(OC)cc4)nn23)c1 | 26.2% |  |
| CCCC(NC(=O)c1ccccc1)c1nc2ccccc2n1Cc1ccc(C(=O)OC)o1 (centres undefined) | 10.7% |  |
| COc1cc2c(cc1OC)C(c1ccc(C)o1)CC(=O)N2 (centres undefined) | 17.5% |  |
| CC(=O)Nc1nc(C)c(Cc2ccccc2)c(=O)[nH]1 | 6.88% |  |
| Cn1cc(S(=O)(=O)N2CCC(Cc3ccccc3)CC2)c(=O)n(C)c1=O | -3.51% |  |
| COc1ccc(OC)c2[nH]c(=O)c(CCNC(=O)C(C)(C)C)cc12 | 11.6% |  |
| Cc1nc(N2CCCC2C(=O)O)c2oc3ccccc3c2n1 (centres undefined) | 14.5% |  |
| COC(=O)c1ccc(S(=O)(=O)c2ccc(C(=O)OC)s2)s1 | -1.96% |  |
| COC(=O)Nc1nc2ccc(Sc3ccccc3)cc2[nH]1 |  | 2.51 µM (active) |
| COc1ccc(-n2c(C)nc3c(cnn3-c3ccccc3)c2=O)cc1 | 26.1% |  |
| CC/C(=N\O)C(C)(C)/[N+]([O-])=C/c1ccc(Br)cc1 | -3.39% |  |
| COC(=O)CCCCCN1C(=O)NC(c2ccc(-c3ccccc3)cc2)C(C(=O)OCc2ccccc2)=C1C (centres undefined) | -4.41% |  |
| Cn1c(=O)c2c(nc(SCC(=O)Nc3ccccc3N3CCCCC3)n2C)n(C)c1=O | 12.6% |  |
| COC(=O)C1(C)C=CC2(CCCCC2)N1C(C)=O (centres undefined) | 1.94% |  |
| CCN(CC)CCN1C(=O)C(=O)/C(=C(/O)c2ccccc2)C1c1ccccc1F (centres undefined) | 3.78% |  |
| Fc1ccc(Br)cc1/C=N/n1cnnc1 | -0.497% |  |
| Cc1cccc(-n2nc3c(c2NC(=O)c2ccc(Br)o2)CSC3)c1C | -9.63% |  |
| O=C1C(c2[nH]c3ccccc3c2O)=Nc2ccccc21 | -11.5% |  |
| O=S(=O)(NCC1CCCO1)c1ccc2ccccc2c1 (centres undefined) | 0.294% |  |
| Cn1nc(-c2ccc(N3CCOCC3)c(NC(=O)c3ccccc3)c2)c2ccccc2c1=O |  | 7.94 µM (active) |
| CCCc1cc(=O)[nH]c(SCC(=O)OCc2ccccc2)n1 | -2.25% |  |

| Compound | activity change, negative = inhibition | Potency |
| --- | --- | --- |
| CCn1cc(C(=O)NCC2COc3ccccc3O2)c2cc(OC)c(OC)cc2c1=O (centres undefined) |  | 1.58 µM (active) |
| O=C(O)Cc1ccc(NC(=O)c2cccs2)cc1 | -4.51% |  |
| CCOC(=O)c1cnc2sccn2c1=O | -5.25% |  |
| O=C(Nc1ccc(-c2nnc(-c3ccccc3)o2)cc1)c1ccc(Br)o1 | -0.431% |  |
| CCCCCCN(C(=O)CCCCCN1C(=O)NC(c2ccc(C(F)(F)F)cc2)C(C(=O)OCc2ccccc2)=C1C)C(C(=O)NCCCC)c1ccc(OCC(=O)OC)c(C(=O)OC)c1 (centres undefined) | 19% |  |
| Cc1cc(NC(=O)CCC2COc3ccccc3O2)no1 (centres undefined) | -1.78% |  |
| O=C(CC1CCCCC1)Nc1c2c(nn1-c1ccc(F)cc1)CS(=O)(=O)C2 | -0.0676% |  |
| C=CCn1c2ccccc2c2nnc(SC(CC)C(=O)Nc3nc(C)c(C(=O)OCC)s3)nc21 (centres undefined) |  | 1.26 µM (active) |
| CCN1C(=O)c2cccc3c(N)ccc1c23 |  | 10 µM (active) |
| CCNc1nc(SCCOc2ccccc2)nc(N(C)C)n1 |  | 3.98 µM (active) |
| CC(C)(C)NC(=O)c1cc(NC(=O)c2ccco2)cc(NC(=O)c2ccco2)c1 | 15.4% |  |
| CC(=O)N1CC2(C)CN(C(C)=O)CC(C)(C1)C2=O | 0.353% |  |
| O=C(Nc1ccccc1N1CCCCC1)c1ccc2nccnc2c1 |  | 10 µM (active) |
| COc1cccc(-n2c(Cc3cc(=O)[nH]c(=O)[nH]3)nnc2SCC(=O)Nc2ccccc2)c1 | 0.481% |  |
| O=C(NCc1ccccc1)[C@H]1C[C@@H]1[C@H](NP(=O)(c1ccccc1)c1ccccc1)c1ccccc1 | -24.2% |  |
| CCSc1nc(C)nc2c1oc1ccccc12 |  | 12.6 µM (active) |
| CCOC(=O)C1CCc2nc3ccccc3c(=O)n21 (centres undefined) | 1.43% |  |
| Cc1nn2c3ccccc3nc2n(C)c1=O | -1.15% |  |
| CC1CCN(c2nc3c(c(=O)[nH]c(=O)n3C)n2CCCc2ccccc2)CC1 | 9.3% |  |
| CCOc1ccc2cc(C#N)c(SCC(=O)OC)nc2c1 | -0.598% |  |
| CC(=O)CC(C)C | -1.03% |  |
